Reference: ChEMBL document CHEMBL1961873, “Compounds: GSK PKIS; Assays: Nanosyn kinase panel” (2012)

Legend:
[1] = molecular target: Tyrosine-protein kinase Fer (Homo sapiens) (UniProt P16591); conditions: at 1 µM
[2] = molecular target: Tyrosine-protein kinase Fes/Fps (Homo sapiens) (UniProt P07332); conditions: at 0.1 µM
[3] = molecular target: Tyrosine-protein kinase Fes/Fps (Homo sapiens) (UniProt P07332); conditions: at 1 µM
[4] = molecular target: Fibroblast growth factor receptor 1 (Homo sapiens) (UniProt P11362); conditions: at 0.1 µM
[5] = molecular target: Fibroblast growth factor receptor 1 (Homo sapiens) (UniProt P11362); conditions: at 1 µM
[6] = molecular target: Fibroblast growth factor receptor 2 (Homo sapiens) (UniProt P21802); conditions: at 0.1 µM
[7] = molecular target: Fibroblast growth factor receptor 2 (Homo sapiens) (UniProt P21802); conditions: at 1 µM
[8] = molecular target: Fibroblast growth factor receptor 3 (Homo sapiens) (UniProt P22607); conditions: at 0.1 µM
[9] = molecular target: Fibroblast growth factor receptor 3 (Homo sapiens) (UniProt P22607); conditions: at 1 µM
[10] = molecular target: Fibroblast growth factor receptor 4 (Homo sapiens) (UniProt P22455); conditions: at 0.1 µM
[11] = molecular target: Fibroblast growth factor receptor 4 (Homo sapiens) (UniProt P22455); conditions: at 1 µM
[12] = molecular target: Tyrosine-protein kinase Fgr (Homo sapiens) (UniProt P09769); conditions: at 0.1 µM
[13] = molecular target: Tyrosine-protein kinase Fgr (Homo sapiens) (UniProt P09769); conditions: at 1 µM
[14] = molecular target: Vascular endothelial growth factor receptor 1 (Homo sapiens) (UniProt P17948); conditions: at 0.1 µM
[15] = molecular target: Vascular endothelial growth factor receptor 1 (Homo sapiens) (UniProt P17948); conditions: at 1 µM
[16] = molecular target: Receptor-type tyrosine-protein kinase FLT3 (Homo sapiens) (UniProt P36888); conditions: at 0.1 µM
[17] = molecular target: Receptor-type tyrosine-protein kinase FLT3 (Homo sapiens) (UniProt P36888); conditions: at 1 µM
[18] = test system: T1, Receptor-type tyrosine-protein kinase FLT3 (Homo sapiens), P36888 [D835Y]; conditions: at 0.1 µM
T1 sequence (whole entry): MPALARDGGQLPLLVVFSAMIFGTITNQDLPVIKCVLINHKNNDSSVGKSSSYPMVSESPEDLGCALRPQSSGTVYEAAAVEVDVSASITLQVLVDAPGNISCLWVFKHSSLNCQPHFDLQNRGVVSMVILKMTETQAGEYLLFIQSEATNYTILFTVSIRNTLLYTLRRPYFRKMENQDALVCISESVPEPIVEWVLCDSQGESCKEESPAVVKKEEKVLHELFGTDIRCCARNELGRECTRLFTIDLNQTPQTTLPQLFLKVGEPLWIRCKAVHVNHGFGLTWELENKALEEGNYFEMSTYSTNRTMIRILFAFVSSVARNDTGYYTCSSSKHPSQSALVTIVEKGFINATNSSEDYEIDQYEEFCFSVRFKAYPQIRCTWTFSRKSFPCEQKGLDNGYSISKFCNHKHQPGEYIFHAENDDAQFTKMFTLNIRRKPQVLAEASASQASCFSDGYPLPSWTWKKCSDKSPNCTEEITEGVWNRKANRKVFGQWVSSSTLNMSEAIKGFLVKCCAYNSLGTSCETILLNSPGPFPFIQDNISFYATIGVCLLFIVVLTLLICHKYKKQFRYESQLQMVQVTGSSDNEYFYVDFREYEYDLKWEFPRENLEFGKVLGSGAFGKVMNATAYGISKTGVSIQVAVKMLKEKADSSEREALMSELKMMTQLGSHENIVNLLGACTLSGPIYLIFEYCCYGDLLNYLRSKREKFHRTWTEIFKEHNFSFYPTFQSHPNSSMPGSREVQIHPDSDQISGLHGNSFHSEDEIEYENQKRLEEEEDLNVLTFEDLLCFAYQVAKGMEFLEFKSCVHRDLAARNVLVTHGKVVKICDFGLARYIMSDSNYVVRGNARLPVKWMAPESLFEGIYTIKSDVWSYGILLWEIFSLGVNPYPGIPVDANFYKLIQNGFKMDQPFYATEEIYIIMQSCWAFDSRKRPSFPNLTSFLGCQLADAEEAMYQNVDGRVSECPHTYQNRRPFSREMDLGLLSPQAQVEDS

[19] = molecular target: Non-receptor tyrosine-protein kinase TYK2 (Homo sapiens) (UniProt P29597); conditions: at 1 µM;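 also: values are mean percent inhibition of TYK2 kinase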
[20] = molecular target: T2, Tyrosine-protein kinase receptor TYRO3 (Homo sapiens) (UniProt Q06418); conditions: at 0.1 µM;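 also: reported percentages are averaged inhibition values of TYRO3 kinase activity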
T2 sequence (whole entry): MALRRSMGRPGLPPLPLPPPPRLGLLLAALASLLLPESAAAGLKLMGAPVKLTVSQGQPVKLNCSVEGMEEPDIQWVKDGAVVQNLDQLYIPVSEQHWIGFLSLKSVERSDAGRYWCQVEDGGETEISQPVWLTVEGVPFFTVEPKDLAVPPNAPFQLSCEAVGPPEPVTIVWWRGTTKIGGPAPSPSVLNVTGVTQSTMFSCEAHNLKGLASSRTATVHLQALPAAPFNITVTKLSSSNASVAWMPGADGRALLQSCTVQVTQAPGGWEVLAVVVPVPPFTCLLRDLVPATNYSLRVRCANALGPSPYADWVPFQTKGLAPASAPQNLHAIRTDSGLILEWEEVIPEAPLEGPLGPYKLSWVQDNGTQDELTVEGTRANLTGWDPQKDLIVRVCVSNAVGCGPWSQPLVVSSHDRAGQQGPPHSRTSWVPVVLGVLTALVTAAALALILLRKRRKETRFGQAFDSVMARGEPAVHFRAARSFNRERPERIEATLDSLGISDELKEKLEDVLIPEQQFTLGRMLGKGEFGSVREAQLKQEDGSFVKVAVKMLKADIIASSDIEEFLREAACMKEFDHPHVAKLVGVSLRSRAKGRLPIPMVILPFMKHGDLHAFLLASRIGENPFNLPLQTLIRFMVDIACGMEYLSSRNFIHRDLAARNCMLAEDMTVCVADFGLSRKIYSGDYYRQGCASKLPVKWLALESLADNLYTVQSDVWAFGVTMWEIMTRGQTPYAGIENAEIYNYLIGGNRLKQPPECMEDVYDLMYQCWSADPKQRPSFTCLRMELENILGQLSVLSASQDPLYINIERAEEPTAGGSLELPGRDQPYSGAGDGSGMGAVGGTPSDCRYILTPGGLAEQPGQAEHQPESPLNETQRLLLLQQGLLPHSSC

Non-receptor tyrosine-protein kinase TYK2 (Homo sapiens), sequence (P29597 whole entry): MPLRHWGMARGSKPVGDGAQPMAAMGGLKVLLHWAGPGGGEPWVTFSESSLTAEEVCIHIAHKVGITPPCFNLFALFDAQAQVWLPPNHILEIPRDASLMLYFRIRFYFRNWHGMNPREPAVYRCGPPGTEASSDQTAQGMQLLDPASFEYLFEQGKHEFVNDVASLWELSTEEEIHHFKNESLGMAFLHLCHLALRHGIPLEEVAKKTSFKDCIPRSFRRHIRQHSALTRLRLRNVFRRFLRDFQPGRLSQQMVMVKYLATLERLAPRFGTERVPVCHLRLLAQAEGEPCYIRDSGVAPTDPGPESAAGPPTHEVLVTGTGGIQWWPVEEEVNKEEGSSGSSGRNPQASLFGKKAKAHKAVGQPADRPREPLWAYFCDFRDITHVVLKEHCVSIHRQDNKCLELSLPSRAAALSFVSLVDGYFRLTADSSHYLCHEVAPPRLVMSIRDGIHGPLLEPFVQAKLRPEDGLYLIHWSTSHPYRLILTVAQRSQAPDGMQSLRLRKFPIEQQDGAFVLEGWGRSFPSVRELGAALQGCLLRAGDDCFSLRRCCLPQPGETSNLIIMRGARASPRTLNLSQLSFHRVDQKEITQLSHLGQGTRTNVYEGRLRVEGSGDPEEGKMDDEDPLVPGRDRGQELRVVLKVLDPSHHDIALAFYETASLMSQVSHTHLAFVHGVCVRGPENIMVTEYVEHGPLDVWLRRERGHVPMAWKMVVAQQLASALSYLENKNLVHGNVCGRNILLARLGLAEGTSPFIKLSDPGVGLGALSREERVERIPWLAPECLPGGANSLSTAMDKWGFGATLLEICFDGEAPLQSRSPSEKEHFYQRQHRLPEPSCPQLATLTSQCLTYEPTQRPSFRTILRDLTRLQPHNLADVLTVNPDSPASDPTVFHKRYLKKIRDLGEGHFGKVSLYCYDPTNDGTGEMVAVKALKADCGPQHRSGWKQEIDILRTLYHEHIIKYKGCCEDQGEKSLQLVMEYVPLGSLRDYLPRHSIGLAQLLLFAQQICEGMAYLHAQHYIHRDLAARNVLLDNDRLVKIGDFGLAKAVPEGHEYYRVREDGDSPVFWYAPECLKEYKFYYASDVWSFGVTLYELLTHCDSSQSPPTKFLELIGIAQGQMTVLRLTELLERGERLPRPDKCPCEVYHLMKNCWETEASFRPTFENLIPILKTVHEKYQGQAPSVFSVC
Tyrosine-protein kinase Fer (Homo sapiens), sequence (P16591 whole entry, looked up): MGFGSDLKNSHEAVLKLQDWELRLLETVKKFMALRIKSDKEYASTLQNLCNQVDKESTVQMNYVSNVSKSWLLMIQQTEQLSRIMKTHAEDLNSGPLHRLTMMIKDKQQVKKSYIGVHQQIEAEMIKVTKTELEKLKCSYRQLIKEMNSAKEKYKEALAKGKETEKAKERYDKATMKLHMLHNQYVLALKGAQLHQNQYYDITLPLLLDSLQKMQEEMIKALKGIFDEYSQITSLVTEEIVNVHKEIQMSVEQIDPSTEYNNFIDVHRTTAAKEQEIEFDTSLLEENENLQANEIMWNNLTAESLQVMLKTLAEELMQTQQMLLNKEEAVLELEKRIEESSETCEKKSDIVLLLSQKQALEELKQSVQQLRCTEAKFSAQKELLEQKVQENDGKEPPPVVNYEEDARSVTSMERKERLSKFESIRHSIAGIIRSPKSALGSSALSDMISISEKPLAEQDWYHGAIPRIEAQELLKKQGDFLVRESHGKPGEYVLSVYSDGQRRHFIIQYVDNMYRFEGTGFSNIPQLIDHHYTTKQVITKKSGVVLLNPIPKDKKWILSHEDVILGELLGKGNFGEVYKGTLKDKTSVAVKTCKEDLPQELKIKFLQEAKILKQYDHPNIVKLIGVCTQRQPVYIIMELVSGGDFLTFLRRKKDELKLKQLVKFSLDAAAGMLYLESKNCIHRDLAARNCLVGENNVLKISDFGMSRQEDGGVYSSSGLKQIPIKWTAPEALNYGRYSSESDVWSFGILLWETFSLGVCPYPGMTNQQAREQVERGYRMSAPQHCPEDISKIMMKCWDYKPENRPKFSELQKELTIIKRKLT
Fibroblast growth factor receptor 3 (Homo sapiens), sequence (P22607 23-806 limits assumed): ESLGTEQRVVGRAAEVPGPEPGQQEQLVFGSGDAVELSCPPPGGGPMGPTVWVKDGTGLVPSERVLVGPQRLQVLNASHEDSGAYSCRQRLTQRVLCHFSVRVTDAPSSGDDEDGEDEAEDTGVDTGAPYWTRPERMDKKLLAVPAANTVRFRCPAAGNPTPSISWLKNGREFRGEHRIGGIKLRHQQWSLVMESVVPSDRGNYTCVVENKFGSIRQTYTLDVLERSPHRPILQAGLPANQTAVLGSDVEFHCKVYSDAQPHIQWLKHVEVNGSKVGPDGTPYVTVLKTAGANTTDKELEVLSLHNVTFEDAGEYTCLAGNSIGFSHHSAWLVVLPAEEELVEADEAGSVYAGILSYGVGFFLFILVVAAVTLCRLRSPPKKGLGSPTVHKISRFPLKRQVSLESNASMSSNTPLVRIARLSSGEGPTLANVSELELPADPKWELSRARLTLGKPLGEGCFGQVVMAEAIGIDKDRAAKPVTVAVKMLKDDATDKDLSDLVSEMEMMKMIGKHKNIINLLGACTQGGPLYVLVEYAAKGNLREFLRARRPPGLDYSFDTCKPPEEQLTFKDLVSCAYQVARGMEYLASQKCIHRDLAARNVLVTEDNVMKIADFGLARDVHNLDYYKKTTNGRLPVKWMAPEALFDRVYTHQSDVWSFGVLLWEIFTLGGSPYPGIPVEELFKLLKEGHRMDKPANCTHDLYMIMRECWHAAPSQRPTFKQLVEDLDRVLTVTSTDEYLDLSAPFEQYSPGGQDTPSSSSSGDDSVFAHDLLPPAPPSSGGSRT
Vascular endothelial growth factor receptor 1 (Homo sapiens), sequence (P17948 whole entry): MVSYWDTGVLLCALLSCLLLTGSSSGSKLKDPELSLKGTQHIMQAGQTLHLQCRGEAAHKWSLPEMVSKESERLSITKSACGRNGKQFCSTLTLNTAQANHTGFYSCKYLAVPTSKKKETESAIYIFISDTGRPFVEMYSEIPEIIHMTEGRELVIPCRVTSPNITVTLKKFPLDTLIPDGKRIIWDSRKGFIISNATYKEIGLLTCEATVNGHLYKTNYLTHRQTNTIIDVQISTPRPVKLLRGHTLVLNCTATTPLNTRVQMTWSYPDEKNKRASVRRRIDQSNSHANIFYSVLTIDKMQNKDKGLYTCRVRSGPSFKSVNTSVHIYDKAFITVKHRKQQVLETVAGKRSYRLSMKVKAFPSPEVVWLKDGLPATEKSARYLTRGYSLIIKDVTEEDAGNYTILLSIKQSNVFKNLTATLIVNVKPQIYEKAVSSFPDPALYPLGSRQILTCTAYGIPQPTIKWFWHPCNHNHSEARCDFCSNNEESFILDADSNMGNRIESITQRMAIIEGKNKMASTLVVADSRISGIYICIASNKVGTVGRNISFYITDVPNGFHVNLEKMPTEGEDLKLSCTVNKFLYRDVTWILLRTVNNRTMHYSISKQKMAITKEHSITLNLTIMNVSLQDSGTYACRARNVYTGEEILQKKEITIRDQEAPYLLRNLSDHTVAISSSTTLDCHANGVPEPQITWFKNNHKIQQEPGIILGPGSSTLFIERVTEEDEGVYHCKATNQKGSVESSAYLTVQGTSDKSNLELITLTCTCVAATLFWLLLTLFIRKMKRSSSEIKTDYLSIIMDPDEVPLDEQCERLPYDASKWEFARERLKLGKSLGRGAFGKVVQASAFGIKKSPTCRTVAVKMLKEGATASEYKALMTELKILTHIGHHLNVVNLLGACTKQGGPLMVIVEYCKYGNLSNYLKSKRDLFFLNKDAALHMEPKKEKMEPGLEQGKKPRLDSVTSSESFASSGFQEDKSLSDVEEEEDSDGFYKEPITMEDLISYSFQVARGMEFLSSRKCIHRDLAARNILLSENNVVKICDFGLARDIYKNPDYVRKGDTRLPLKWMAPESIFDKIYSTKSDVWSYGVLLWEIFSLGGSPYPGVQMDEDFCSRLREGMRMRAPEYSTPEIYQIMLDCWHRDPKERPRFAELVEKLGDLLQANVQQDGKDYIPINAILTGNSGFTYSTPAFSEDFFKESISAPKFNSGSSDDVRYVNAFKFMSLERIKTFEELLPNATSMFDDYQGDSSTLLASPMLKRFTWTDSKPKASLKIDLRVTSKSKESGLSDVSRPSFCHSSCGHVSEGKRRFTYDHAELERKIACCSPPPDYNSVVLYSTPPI
Fibroblast growth factor receptor 1 (Homo sapiens), sequence (P11362 22-822 limits assumed): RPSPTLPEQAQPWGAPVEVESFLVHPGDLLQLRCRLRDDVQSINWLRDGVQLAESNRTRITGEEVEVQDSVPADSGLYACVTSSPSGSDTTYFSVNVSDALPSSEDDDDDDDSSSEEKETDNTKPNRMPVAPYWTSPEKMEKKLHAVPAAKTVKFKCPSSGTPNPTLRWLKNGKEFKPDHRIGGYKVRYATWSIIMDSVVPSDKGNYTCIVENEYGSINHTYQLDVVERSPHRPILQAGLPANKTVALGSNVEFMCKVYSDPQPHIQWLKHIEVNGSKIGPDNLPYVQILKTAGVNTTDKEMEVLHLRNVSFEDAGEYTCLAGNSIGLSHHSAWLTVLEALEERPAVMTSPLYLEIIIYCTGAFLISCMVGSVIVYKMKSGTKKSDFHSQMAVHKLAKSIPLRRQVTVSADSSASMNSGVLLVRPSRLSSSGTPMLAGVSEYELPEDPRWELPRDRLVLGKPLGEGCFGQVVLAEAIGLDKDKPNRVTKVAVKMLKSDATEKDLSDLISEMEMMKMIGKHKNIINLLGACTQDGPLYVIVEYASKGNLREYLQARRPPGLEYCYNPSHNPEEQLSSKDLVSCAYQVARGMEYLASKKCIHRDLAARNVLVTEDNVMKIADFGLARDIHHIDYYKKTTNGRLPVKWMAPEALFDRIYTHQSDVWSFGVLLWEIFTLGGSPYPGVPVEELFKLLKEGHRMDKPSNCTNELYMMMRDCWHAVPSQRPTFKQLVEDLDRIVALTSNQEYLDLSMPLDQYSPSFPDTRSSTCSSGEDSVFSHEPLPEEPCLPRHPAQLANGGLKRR

Molecule Cc1cccc(-c2n[nH]cc2-c2ccc3ncccc3n2)n1 has an inhibition [1] of 0.01%, an inhibition [2] of 0.45% and an inhibition [3] of -0.18%. For the same molecule, the inhibition [4] was -0.21%, the inhibition [5] was 8.38% and the inhibition [6] was 0.62%. For the same molecule, the inhibition [7] was 5.35%, the inhibition [8] was 1.61% and the inhibition [9] was 4.89%. For the same molecule, the inhibition [10] was 3.49%, the inhibition [11] was 1.18% and the inhibition [12] was 2.06%. For the same molecule, the inhibition [13] was 4.41%, the inhibition [14] was 3.33% and the inhibition [15] was 29.2%. For the same molecule, the inhibition [16] was -1.33%, the inhibition [17] was -0.33% and the inhibition [18] was -5.04%. It also gave an inhibition [19] of 0.67% and an inhibition [20] of 0.27%.

CCc1cccc(NC(=O)Nc2ccc(Oc3ccc4nc(NC(=O)OC)[nH]c4c3)cc2)c1 showed an inhibition [1] of 1.84%, an inhibition [2] of 0.9% and an inhibition [3] of 0.62%. It also gave an inhibition [4] of -3.46%, an inhibition [5] of 3.26% and an inhibition [6] of 3.25%. For the same molecule, the inhibition [7] was 8.89%, the inhibition [8] was 3.09% and the inhibition [9] was 6.95%. For the same molecule, the inhibition [10] was 4.21%, the inhibition [11] was -0.63% and the inhibition [12] was 5.68%. For the same molecule, the inhibition [13] was 5.18%, the inhibition [14] was 36.4% and the inhibition [15] was 43.8%. The inhibition [16] was 37.4%, the inhibition [17] was 48% and the inhibition [18] was 1.59%. The inhibition [19] was -2.46% and the inhibition [20] was 10.6%.

COC(=O)Nc1nc2cc(Oc3ccc(NC(=O)Nc4cccc(C(=O)O)c4)cc3)ccc2[nH]1 gave an inhibition [1] of 2.49%, an inhibition [2] of -0.49% and an inhibition [3] of 0.5%. For the same molecule, the inhibition [4] was -4.37%, the inhibition [5] was -2.27% and the inhibition [6] was -3.37%. For the same molecule, the inhibition [7] was 5.77%, the inhibition [8] was -1.47% and the inhibition [9] was 11.9%. For the same molecule, the inhibition [10] was -6.8%, the inhibition [11] was -1.22% and the inhibition [12] was 3.78%. It also gave an inhibition [13] of 6.34%, an inhibition [14] of 3.38% and an inhibition [15] of 8.22%. For the same molecule, the inhibition [16] was 1.16%, the inhibition [17] was 5.75% and the inhibition [18] was 3.31%. The inhibition [19] was -0.42% and the inhibition [20] was 0.5%.

With CCCN1CCC=C(c2ccc(Nc3nc(Nc4ccccc4C(N)=O)c4cc[nH]c4n3)c(C)c2)C1 the inhibition [1] was 68.7%, the inhibition [2] was 16.5% and the inhibition [3] was 57.3%. The inhibition [4] was 1.72%, the inhibition [5] was 7.09% and the inhibition [6] was 6.37%. It also gave an inhibition [7] of 7.35%, an inhibition [8] of 6.92% and an inhibition [9] of 6.81%. For the same molecule, the inhibition [10] was 3.01%, the inhibition [11] was 1.82% and the inhibition [12] was -0.56%. The inhibition [13] was 4.71%, the inhibition [14] was -0.55% and the inhibition [15] was 5.76%. The inhibition [16] was 6.74%, the inhibition [17] was 9.96% and the inhibition [18] was 3.17%. The inhibition [19] was -1.46% and the inhibition [20] was 0.75%.

NS(=O)(=O)c1cccc(-c2ccc3c(NC(=O)C4CC4)n[nH]c3c2)c1 showed an inhibition [1] of 3.76%, an inhibition [2] of -3.2% and an inhibition [3] of -4%. It also gave an inhibition [4] of 0.33%, an inhibition [5] of -2.92% and an inhibition [6] of -1.77%. For the same molecule, the inhibition [7] was -1.15%, the inhibition [8] was -0.12% and the inhibition [9] was 0.44%. The inhibition [10] was 0.21%, the inhibition [11] was -0.5% and the inhibition [12] was -1.55%. It also gave an inhibition [13] of -0.19%, an inhibition [14] of -1.03% and an inhibition [15] of -0.85%. The inhibition [16] was 0.61%, the inhibition [17] was -0.59% and the inhibition [18] was -3.17%. It also gave an inhibition [19] of 1.94% and an inhibition [20] of -0.52%.

For [O-][S+]1CCN(Cc2ccc(-c3ccc4ncnc(Nc5ccc(OCc6ccccc6)c(F)c5)c4c3)o2)CC1, the inhibition [1] was 6.08%, the inhibition [2] was 1.91% and the inhibition [3] was 3.4%. It also gave an inhibition [4] of 2.71%, an inhibition [5] of -2.34% and an inhibition [6] of 1.34%. For the same molecule, the inhibition [7] was 3.9%, the inhibition [8] was 3.41% and the inhibition [9] was 2.82%. For the same molecule, the inhibition [10] was 0.38%, the inhibition [11] was 0.02% and the inhibition [12] was 0.4%. For the same molecule, the inhibition [13] was 9.74%, the inhibition [14] was 1.64% and the inhibition [15] was -1.13%. The inhibition [16] was -0.1%, the inhibition [17] was 2.1% and the inhibition [18] was -4.8%. For the same molecule, the inhibition [19] was -3.99% and the inhibition [20] was 1.34%.

Molecule CCN1CCC(CC(=O)Nc2n[nH]c3nc(-c4cccs4)c(Br)cc23)CC1 has an inhibition [1] of 2.34%, an inhibition [2] of -3.39% and an inhibition [3] of -4.54%. For the same molecule, the inhibition [4] was -3.02%, the inhibition [5] was -1.95% and the inhibition [6] was -4.3%. For the same molecule, the inhibition [7] was -0.25%, the inhibition [8] was -1.64% and the inhibition [9] was -1.77%. For the same molecule, the inhibition [10] was 0.71%, the inhibition [11] was 1.97% and the inhibition [12] was -0.94%. The inhibition [13] was 0.5%, the inhibition [14] was 0.44% and the inhibition [15] was 3.83%. It also gave an inhibition [16] of -0.9%, an inhibition [17] of 9.19% and an inhibition [18] of 3.26%. The inhibition [19] was 2.37% and the inhibition [20] was -1.49%.

CN(C)c1cc2c(Nc3ccc4nc(Cc5ccccc5)[nH]c4c3)ncnc2cn1 was tested, and the inhibition [1] was 10.5%, the inhibition [2] was 3.37% and the inhibition [3] was 3.11%. The inhibition [4] was 8.38%, the inhibition [5] was 15.2% and the inhibition [6] was 5.58%. For the same molecule, the inhibition [7] was 10.4%, the inhibition [8] was 7.84% and the inhibition [9] was 11.4%. The inhibition [10] was 2.81%, the inhibition [11] was 13.5% and the inhibition [12] was 17.2%. For the same molecule, the inhibition [13] was 42.2%, the inhibition [14] was 3.21% and the inhibition [15] was 11.2%. It also gave an inhibition [16] of 0.49%, an inhibition [17] of 0.52% and an inhibition [18] of -0.65%. It also gave an inhibition [19] of -7.84% and an inhibition [20] of 3.2%.
